The supplement of paper PMC10849652
The full data set covers some 7,900 targets. This sample favours those with a hit. About 0.6% of all pairs of compound and target were hits. Unmarked numbers belong to inactive results.

Key:
Experiment in all cases: log2 fold change, soluble protein after heating vs DMSO (PISA); higher = thermal stabilisation; K562 cells, 10 uM, 30 min; active = over 0.2 and 3.5 SD of the protein, either way, in both replicates (recomputed)
erlotinib = compound: C#Cc1cccc(Nc2ncnc3cc(OCCOC)c(OCCOC)cc23)c1 [erlotinib]
Outline: (§1)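 K562 cells at 2×10^6 cells/mL were exposed to 10 μM compound for 30 min, then aliquots were heated for 3 min across 48°C-58°C, pooled, and extracted in PBS containing 0.5% NP-40 at 4°C. The supernatant after 21,000xg for 90 min was taken as soluble protein and measured by TMTpro 16plex LC-MS/MS with channel sums equalised. Thermal stability is reported relative to control samples, with values from duplicates. Fold changes are given on a log2 scale.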

[1] = compound: C/C(=N\NC(=O)C1=CC(=CC=C1)S(=O)(=O)N2CCOCC2)/C3=C(C=CC(=C3)Cl)O
Outline: as §1

[2] = compound: C1=CC(=C(C=C1Cl)C2=NC3=NC=CN=C3C(=N2)NC4=CC=NC=C4)F
Outline: as §1

[3] = compound: C1=CC(=CC=C1C2=NC3=C(N2)C=C(C=C3)C(=O)N)OC4=CC=C(C=C4)Cl
Outline: as §1

[4] = compound: C1=CC2=C(C=CC(=C2)/C=C\3/C(=O)NC(=NCC4=CC=CS4)S3)N=C1
Outline: as §1

[5] = compound: C1=CC2=NC=CN=C2C=C1/C=C/3\C(=O)NC(=O)S3
Outline: as §1

[6] = compound: C1=CC=C(C=C1)C2=NC(=C(N2)C3=CC=NC=C3)C4=CC(=C(C=C4)Cl)O
Outline: as §1

[7] = compound: C1=CC=C2C(=C1)C3=NNC4=CC=CC(=C43)C2=O
Outline: as §1

[8] = compound: C1CCN(C1)C(=O)NC2=CC=CC(=C2)NC3=NC=C(C(=N3)NCCC4=CN=CN4)Br
Outline: as §1

[9] = compound: C1CN(CCC1(CC2=CC=C(C=C2)Cl)N)C3=NC=NC4=C3C=CN4
Outline: as §1

Sequence of UniProt O75116 (O75116 whole entry, looked up): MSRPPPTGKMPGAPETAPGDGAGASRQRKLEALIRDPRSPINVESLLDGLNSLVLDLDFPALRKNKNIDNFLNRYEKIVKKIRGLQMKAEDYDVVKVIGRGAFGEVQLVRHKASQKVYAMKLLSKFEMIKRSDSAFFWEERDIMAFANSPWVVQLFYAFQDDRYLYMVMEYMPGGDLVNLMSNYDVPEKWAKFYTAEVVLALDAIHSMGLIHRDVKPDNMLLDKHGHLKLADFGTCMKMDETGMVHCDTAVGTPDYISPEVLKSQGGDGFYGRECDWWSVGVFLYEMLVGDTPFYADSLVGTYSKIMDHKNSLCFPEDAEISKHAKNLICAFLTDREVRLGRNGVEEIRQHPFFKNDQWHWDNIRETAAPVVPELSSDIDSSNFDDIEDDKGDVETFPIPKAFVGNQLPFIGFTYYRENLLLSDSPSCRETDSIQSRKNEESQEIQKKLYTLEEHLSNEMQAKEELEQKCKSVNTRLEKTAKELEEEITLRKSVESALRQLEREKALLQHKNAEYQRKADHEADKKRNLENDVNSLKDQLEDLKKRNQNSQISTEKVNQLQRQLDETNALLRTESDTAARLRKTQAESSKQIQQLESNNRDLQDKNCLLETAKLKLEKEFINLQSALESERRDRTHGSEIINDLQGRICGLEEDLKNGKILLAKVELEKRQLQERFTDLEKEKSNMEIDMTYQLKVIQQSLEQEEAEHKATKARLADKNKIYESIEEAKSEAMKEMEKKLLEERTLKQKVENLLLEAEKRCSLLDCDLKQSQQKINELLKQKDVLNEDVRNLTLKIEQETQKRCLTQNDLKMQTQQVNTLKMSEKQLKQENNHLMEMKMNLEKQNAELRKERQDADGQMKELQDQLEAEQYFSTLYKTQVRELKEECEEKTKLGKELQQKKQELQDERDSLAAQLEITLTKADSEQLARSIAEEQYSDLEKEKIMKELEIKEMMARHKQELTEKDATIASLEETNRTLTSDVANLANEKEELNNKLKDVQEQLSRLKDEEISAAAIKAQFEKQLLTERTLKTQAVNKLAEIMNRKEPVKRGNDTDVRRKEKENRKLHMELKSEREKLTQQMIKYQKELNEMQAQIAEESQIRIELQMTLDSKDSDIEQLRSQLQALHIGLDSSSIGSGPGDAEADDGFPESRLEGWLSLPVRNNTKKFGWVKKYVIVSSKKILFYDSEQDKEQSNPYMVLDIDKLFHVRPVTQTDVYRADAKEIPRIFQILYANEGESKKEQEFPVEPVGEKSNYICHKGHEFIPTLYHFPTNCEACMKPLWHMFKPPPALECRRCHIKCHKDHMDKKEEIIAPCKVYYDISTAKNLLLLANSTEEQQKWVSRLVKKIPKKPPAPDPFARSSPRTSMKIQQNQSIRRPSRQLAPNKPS
Sequence of UniProt P54136 (P54136 whole entry, looked up): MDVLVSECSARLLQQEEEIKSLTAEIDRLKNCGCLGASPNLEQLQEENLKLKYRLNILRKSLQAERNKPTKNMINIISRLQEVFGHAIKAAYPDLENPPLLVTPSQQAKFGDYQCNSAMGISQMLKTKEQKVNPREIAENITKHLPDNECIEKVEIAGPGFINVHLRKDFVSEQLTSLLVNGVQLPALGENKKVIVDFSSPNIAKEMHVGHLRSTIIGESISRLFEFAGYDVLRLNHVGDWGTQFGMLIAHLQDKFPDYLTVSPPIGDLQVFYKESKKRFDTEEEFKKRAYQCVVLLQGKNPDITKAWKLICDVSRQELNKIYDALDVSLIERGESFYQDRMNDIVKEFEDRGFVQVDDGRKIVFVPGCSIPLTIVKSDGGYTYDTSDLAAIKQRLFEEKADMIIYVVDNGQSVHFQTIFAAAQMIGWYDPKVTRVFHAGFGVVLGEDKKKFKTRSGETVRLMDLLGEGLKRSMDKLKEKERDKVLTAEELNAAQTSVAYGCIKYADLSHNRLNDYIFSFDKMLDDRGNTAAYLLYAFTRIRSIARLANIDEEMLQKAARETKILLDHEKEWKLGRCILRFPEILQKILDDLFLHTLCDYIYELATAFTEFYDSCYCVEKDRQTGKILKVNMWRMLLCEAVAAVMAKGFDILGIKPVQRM
Sequence of UniProt Q14151 (Q14151 whole entry, looked up): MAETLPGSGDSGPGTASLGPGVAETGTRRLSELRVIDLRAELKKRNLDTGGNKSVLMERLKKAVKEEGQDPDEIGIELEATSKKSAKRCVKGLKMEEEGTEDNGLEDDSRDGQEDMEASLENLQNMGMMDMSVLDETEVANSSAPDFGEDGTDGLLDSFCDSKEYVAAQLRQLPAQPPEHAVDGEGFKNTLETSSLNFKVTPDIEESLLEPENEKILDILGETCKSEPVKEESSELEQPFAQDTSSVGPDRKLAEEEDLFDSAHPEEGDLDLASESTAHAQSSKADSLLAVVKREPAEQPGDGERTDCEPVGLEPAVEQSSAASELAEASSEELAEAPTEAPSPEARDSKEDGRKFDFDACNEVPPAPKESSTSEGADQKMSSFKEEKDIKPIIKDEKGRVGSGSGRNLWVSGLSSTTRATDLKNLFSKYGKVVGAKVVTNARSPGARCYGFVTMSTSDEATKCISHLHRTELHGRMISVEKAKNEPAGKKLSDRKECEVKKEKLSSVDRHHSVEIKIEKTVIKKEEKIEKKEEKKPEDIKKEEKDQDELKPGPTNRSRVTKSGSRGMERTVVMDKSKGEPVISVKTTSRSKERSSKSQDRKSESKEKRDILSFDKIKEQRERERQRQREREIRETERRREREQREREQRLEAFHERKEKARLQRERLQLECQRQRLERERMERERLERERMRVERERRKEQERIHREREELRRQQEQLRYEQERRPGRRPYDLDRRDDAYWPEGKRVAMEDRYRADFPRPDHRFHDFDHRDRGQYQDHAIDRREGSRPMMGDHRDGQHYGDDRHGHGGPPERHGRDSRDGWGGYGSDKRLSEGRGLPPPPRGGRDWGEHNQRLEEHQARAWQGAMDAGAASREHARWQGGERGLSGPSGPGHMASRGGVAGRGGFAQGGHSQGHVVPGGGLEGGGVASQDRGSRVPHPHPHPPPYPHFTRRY
Sequence of UniProt P46063 (P46063 whole entry, looked up): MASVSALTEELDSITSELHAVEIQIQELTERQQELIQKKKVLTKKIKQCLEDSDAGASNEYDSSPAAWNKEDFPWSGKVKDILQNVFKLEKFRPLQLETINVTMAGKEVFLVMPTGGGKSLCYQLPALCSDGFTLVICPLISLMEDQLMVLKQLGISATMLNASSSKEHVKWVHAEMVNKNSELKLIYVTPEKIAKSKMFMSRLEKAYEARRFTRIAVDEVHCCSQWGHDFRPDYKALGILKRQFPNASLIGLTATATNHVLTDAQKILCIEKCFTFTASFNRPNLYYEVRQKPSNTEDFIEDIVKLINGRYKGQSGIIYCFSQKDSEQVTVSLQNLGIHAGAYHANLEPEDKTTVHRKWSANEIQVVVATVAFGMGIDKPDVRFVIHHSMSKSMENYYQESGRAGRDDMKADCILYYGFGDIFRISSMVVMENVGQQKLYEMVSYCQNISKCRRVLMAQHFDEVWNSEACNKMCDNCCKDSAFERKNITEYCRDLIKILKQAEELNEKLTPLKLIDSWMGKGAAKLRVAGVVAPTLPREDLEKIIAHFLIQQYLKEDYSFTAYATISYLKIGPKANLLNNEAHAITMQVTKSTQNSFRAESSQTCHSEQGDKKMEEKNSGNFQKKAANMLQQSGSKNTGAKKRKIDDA
Sequence of UniProt Q8WZA2 (Q8WZA2 whole entry, looked up): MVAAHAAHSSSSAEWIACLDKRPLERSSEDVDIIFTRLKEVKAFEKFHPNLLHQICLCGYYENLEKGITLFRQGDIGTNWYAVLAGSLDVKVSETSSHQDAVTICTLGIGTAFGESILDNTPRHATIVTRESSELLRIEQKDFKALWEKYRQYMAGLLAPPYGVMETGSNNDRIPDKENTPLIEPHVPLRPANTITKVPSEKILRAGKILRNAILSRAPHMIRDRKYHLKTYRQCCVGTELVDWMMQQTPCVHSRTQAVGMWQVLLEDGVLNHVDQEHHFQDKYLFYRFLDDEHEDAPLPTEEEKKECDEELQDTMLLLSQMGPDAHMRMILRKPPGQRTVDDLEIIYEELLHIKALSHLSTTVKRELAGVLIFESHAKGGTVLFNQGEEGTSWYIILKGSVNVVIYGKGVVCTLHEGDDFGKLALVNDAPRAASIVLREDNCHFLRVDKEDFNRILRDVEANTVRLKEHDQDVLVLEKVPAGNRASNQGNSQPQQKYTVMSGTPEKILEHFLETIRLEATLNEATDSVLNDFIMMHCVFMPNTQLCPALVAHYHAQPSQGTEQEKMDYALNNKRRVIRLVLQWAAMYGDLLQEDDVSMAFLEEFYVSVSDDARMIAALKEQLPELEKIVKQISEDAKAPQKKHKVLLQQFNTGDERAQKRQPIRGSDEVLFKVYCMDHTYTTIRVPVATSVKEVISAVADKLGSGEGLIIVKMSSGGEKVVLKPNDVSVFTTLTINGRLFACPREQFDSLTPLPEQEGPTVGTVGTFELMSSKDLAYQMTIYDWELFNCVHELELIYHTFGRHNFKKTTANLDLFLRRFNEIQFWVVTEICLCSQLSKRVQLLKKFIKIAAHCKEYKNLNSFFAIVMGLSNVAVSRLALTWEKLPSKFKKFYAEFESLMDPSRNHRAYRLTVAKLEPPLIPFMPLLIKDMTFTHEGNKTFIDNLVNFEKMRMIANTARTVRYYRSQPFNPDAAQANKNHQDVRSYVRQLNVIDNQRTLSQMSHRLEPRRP
Sequence of UniProt P62070 (P62070 whole entry, looked up): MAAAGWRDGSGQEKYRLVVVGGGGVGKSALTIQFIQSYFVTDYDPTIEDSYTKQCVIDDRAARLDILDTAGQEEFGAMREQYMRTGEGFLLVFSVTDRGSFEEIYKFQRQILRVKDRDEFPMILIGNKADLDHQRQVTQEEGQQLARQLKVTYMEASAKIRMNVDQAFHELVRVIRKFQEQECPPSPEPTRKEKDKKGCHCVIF
Sequence of UniProt O95059 (O95059 whole entry, looked up): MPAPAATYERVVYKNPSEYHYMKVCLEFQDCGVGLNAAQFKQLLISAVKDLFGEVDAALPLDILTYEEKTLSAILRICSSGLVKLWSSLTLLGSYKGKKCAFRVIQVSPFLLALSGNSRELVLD

Row | Target | log2 fold change (erlotinib) | log2 fold change [1] | log2 fold change [2] | log2 fold change [3] | log2 fold change [4] | log2 fold change [5] | log2 fold change [6] | log2 fold change [7] | log2 fold change [8] | log2 fold change [9]
1 | SACM1L (UniProt Q9NTJ5) | 0.005 | 0.1 | 0.109 | -0.061 | 0.039 | -0.007 | 0.077 | 0.009 | 0.001 | 0.068
2 | SCPEP1 (UniProt Q9HB40) | -0.002 | 0.017 | 0.064 | 0.015 | -0.024 | 0.058 | -0.013 | 0.017 | -0.012 | 0.079
3 | RPP14 (UniProt O95059) | -0.047 | 0.09 | -0.077 | 0.059 | -0.046 | -0.023 | 0.012 | -0.022 | -0.017 | 0.021
4 | RB1CC1 (UniProt Q8TDY2) | 0.119 | -0.066 | 0.102 | 0.046 | 0.211 | -0.07 | 0.015 | 0.03 | -0.024 | 0.022
5 | RPS4X (UniProt P62701) | -0.177 | -0.092 | -0.37 | 0.054 | -0.042 | -0.033 | -0.043 | 0.043 | 0.076 | -0.221
6 | RNASEH2A (UniProt O75792) | 0.041 | 0.085 | -0.062 | 0.019 | 0.119 | -0.038 | -0.026 | 0.065 | -0.016 | -0.115
7 | RPS6KA2 isoform 2 (UniProt Q15349) | 0.008 | 0.092 | -0.068 | 0.075 | 0.07 | 0.06 | -0.132 | -0.473 (active) | -0.058 | -0.004
8 | RBM48 isoform 2 (UniProt Q5RL73) | -0.048 | 0.017 | -0.065 | -0.026 | 0.053 | 0.055 | -0.144 | 0.042 | 0.118 | -0.115
9 | RARS (UniProt P54136) | 0.023 | 0.011 | -0.169 | -0.007 | 0.019 | 0 | -0.046 | -0.005 | 0.07 | -0.155
10 | RECQL (UniProt P46063) | -0.019 | 0.072 | 0.066 | -0.005 | 0.046 | 0.004 | -0.004 | -0.003 | -0.062 | 0.01
11 | RRAS2 isoform 4 (UniProt P62070) | 0.002 | -0.076 | -0.046 | 0.015 | -0.006 | 0.038 | -0.015 | -0.059 | -0.085 | 0.093
12 | RIOK3 (UniProt O14730) | 0.037 | 0.014 | 0.062 | 0.003 | -0.019 | 0.048 | -0.033 | 0.02 | 0.024 | -0.025
13 | RPS20 isoform 2 (UniProt P60866) | -0.129 | -0.082 | -0.171 | 0.023 | -0.004 | -0.068 | -0.04 | -0.025 | 0.05 | -0.159
14 | SART3, A0A499FI31 | -0.034 | 0.058 | 0.102 | 0.032 | 0.032 | 0.084 | -0.004 | -0.045 | -0.078 | -0.014
15 | RBM17 (UniProt Q96I25) | 0.039 | 0.044 | 0.015 | -0.023 | -0.085 | -0.029 | 0.1 | 0.011 | -0.08 | -0.16
16 | RRAGC (UniProt Q9HB90) | 0.014 | 0.03 | 0.047 | -0.007 | 0.019 | 0.013 | -0.051 | -0.02 | 0.014 | 0.052
17 | RALGPS2 (UniProt Q86X27) | -0.43 | -0.07 | -0.321 | 0.037 | -0.079 | 0.111 | – | -0.012 | -0.06 | 0.154
18 | SEC23A (UniProt Q15436) | 0.026 | 0.1 | 0.022 | -0.036 | -0.024 | 0.021 | 0.005 | -0.018 | 0.019 | -0.019
19 | RPL31 (UniProt P62899) | -0.145 | -0.174 | -0.444 | 0.055 | -0.052 | -0.02 | -0.047 | -0.011 | 0.087 | -0.215
20 | SCCPDH (UniProt Q8NBX0) | -0.047 | -0.021 | 0.079 | -0.065 | 0.019 | 0.051 | 0.037 | 0.03 | 0.011 | 0.064
21 | RIC8A isoform 3 (UniProt Q9NPQ8) | 0.063 | 0.114 | 0 | -0.031 | 0.114 | -0.052 | 0.005 | -0.021 | -0.071 | -0.057
22 | RAPGEF4 (UniProt Q8WZA2) | 0.271 | -0.636 (active) | 0.057 | 0.053 | 0.19 | 0.029 | – | -0.014 | -0.038 | 0.18
23 | RPS13 (UniProt P62277) | -0.156 | -0.17 | -0.544 | 0.088 | -0.11 | -0.053 | -0.088 | -0.015 | 0.101 | -0.184
24 | RAP1GDS1 isoform 5 (UniProt P52306) | 0.019 | -0.012 | -0.021 | -0.013 | 0.027 | 0.106 | -0.016 | -0.038 | -0.023 | -0.077
25 | SAFB2 (UniProt Q14151) | 0.015 | -0.135 | -0.294 | 0.071 | -0.148 | 0.049 | 0.014 | -0.015 | -0.037 | -0.041
26 | ROCK2 (UniProt O75116) | 0.05 | 0.02 | 0.031 | 0.003 | 0.158 | 0.126 | -0.009 | -0.071 | 0.036 | 0.099
27 | RPS5 (UniProt P46782) | -0.149 | -0.087 | -0.193 | 0.038 | -0.047 | -0.045 | -0.003 | 0.008 | 0.022 | -0.125
